High-throughput results: PubChem BioAssay, National Center for Advancing Translational Sciences (NCATS)
In the library only some 3.1% were active in any assay of this set; here they are far more common.
Tau fluor cs – Counterscreen qHTS for Inhibitors of Tau Fibril Formation, Fluorescence Polarization | tau K18 P301L Alexa594 fluorescence, heparin fibrillization | Potency, µM (doses to about 57.7 µM), for inactives: at the top dose activity change, negative = decrease | 0.93% of 280,000 active | AID 1463, 2008; also: nearly all actives have a fitted effect of over 55% in size
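Human tau K18 P301L (15 uM unlabeled, 0.24 uM Alexa 594-labeled) in 100 mM sodium acetate pH 7 with 20 uM heparin, 6 hr at 37 C. ThT 30 uM added, 1 hr ambient; Alexa 594 FP and total fluorescence read at 555/632 nm.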
TRb SRC2 PPI – qHTS for Inhibitors of the Interaction of Thyroid Hormone Receptor and Steroid Receptor Coregulator 2. Thyroid hormone receptor beta (Homo sapiens), P10828. TRbeta-SRC2 peptide binding, fluorescence polarization; receptor liganded with 1 µM T3. Potency, µM (top dose mostly 106 µM), for inactives: at the top dose activity change, negative = inhibition, actives largely listed as inhibitors. 0.065% of 280,000 active;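 also: plate controls were bound peptide for no effect and peptide without receptor for full effect; nearly all actives have a fitted effect of over 50% in size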
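Fluorescence polarization of 20 nM Texas Red SRC2 peptide with 0.6 uM human TRb ligand-binding domain, in Tris buffer with 1uM T3 and 5% DMSO. Incubated 5 hr ambient; normalized to unbound and bound controls.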
Tau ThT inhib – qHTS for Inhibitors of Tau Fibril Formation, Thioflavin T Binding; Potency, µM (doses to about 57.4 µM), for inactives: at the top dose activity, negative = inhibition, usual class: inhibitors; recombinant tau K18 P301L (four-repeat tau fragment), heparin-induced fibrillization, ThT fluorescence; 2.1% of 270,000 active; Microtubule-associated protein tau (Homo sapiens), P10636; also: nearly all actives have a fitted effect of over 55% in size
Target sequence (P10636 561-689 P618L limits assumed): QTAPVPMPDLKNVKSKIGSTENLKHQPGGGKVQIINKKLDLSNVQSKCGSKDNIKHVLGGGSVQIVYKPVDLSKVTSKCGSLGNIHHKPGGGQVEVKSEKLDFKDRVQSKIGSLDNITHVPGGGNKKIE
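Tau K18 P301L fragment (15 uM unlabeled plus 0.24 uM Alexa 594-labeled) in 100 mM sodium acetate pH 7 with compound, fibrillization induced by 20 uM heparin for 6 hr at 37 C. Thioflavin T (30 uM) added, fluorescence read after 1 hr (ex 450, em 510 nm).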
Tau fibril FP – qHTS for Inhibitors of Tau Fibril Formation, Fluorescence Polarization; Microtubule-associated protein tau (Homo sapiens), P10636; Potency, µM (doses to about 57.7 µM), inactives show at the highest dose activity, negative = inhibition, actives largely listed as inhibitors; K18 P301L tau heparin fibrillization, Alexa594 FP, 6 h; 0.39% of 280,000 active; AID 1468, 2008; also: nearly all actives have a fitted effect of over 55% in size
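Human K18 P301L fragment (15 uM unlabeled plus 0.24 uM Alexa 594-labeled) in 100 mM sodium acetate pH 7 with compound, aggregation induced by 20 uM heparin for 6 hr at 37 C. ThT (30 uM) added for 1 hr, then Alexa 594 FP read.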
GoLoco inh red – qHTS Assay for Inhibitors of RGS12 GoLoco Motif Activity (Red Fluorophore). Guanine nucleotide-binding protein G(i) subunit alpha-1 (Homo sapiens), P63096. Gai1:RGS12 GoLoco peptide FP, rhodamine, 10 min. Potency, µM (series often up to 61.6 µM), for inactives: top-dose activity, negative = inhibition, most hits filed as inhibitors. 0.44% of 230,000 active. AID 880, 2007; active = well fitted inhibition curve with a large enough effect, not every such curve was filed as active; inactive = no such curve, though single readings can be large or run the other way; also: nearly all actives have a fitted effect of over 30% in size
Target sequence (P63096 whole entry, looked up): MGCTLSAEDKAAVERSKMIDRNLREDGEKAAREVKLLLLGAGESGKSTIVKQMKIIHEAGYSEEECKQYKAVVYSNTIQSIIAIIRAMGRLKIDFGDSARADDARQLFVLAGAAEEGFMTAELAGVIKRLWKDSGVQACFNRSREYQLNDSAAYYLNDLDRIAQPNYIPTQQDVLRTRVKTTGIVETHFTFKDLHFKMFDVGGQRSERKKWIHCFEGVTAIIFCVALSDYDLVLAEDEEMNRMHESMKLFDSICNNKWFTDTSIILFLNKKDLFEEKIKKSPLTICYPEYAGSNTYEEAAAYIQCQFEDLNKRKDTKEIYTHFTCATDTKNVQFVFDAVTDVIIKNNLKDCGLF
TexasRed fluor – Total Fluorescence Counterscreen for Inhibitors of the Interaction of Thyroid Hormone Receptor and Steroid Receptor Coregulator 2 | TRb/SRC2 Texas Red total fluorescence interference | 0.29% of 280,000 active | Potency, µM (series often up to 106 µM), inactives show at the highest dose fluorescence change, negative = quenching; active = well fitted curve in either direction with a large enough effect; inconclusive = small, poorly fitted or top-dose-only effect
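Flags fluorescent or light-absorbing compounds by total fluorescence, S + 2P, at 555 nm excitation and 632 nm emission. Mixture: 20 nM Texas Red SRC2 peptide, 0.6 uM human TRb LBD, 1 uM T3, 5% DMSO; compound exposure 5 h at ambient temperature.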
* hit, by the source's call; ? = inconclusive; · = no result shown; [ ] = dose if it differs, or a comment. Unless noted, calls follow the shape of the dose curve; as a rule, active = well fitted curve in the direction sought with a large enough effect; inconclusive = small, poorly fitted or top-dose-only effect, or another doubt; inactive = no such curve, though single readings can be large; an effect the other way counts as inactive or inconclusive. Unless noted, % is scaled to controls: 0 for no effect and ±100 for the full control effect; potency is read from the fitted curve at half-maximal effect.

SMILES	Tau fluor cs	TRb SRC2 PPI	Tau ThT inhib	Tau fibril FP	GoLoco inh red	TexasRed fluor
CCN1C=C(Cc2ccc(OC)cc2)C2=C(C1)C(c1ccc(OC)cc1)C(C#N)=C(N)O2 (stereo not drawn)	-15.3%	?	?	5.3%	76.5%	50.1µM*[fluorescent]
C=CCNC(=S)N1CCN(CCN=CC2=C(O)CC(c3ccc(Cl)cc3)CC2=O)CC1 (stereo not drawn)	-9.8%	-8.0%	-6.0%	0.3%	6.7%	-3.4%
COc1ccc2[nH]cc(/C=N/NS(=O)(=O)c3ccc(C)cc3)c2c1	12.6µM*[quencher]	0.8%	?	15.3%	-3.3%	-1.9%
COc1ccc(C(=O)/C=C/c2ccc3c(c2)OCCO3)cc1	-22.8%	0.7%	?	-9.2%	-1.8%	-2.0%
O=S(=O)(NNc1nccc(C(F)(F)F)n1)c1cccc(Cl)c1Cl	-18.1%	-6.3%	22.4µM*	?	-18.7%	0.4%
Cc1cc(N2CC(C(=O)O)CC2=O)ccc1Br (stereo not drawn)	-0.5%	-16.5%	0.7%	-0.7%	3.2%	-2.8%
O=C(Oc1ccccc1N1CCOCC1)c1ccccc1	-5.7%	3.9%	1.3%	?	4.5%	-5.2%
COc1ccccc1N(C)S(=O)(=O)c1ccc(C(=O)N(CC(N)=O)C(C)C)cc1	-6.7%	-23.6%	-8.0%	-0.4%	-1.9%	1.0%
COc1ccc(-c2[nH]ncc2-c2ccc3c(c2)OCCO3)c(O)c1	-28.5%	9.1%	-3.8%	7.1%	4.7%	-0.7%
Cn1cc(/C=C2\SC(=S)N(NC(=O)c3ccccc3)C2=O)c2ccccc21	23.7%	17.8µM*	?	25.1µM*	-18.3%	?
COC(=O)c1c(NC(=O)Cc2coc3cc(C)ccc23)sc2c1CCC2	?	20.3%[53 µM]	?	-2.7%	·	3.55µM*[quencher]
O=C(O)c1ccc(NC2=C(N3CCOCC3)C(=O)c3ccccc3C2=O)cc1	?	5.2%	17.8µM*	?	1.4%	-2.0%
CCc1ccc(CN(C(=O)Nc2cccc(Cl)c2)c2ccccn2)cc1	?	-11.2%	-4.2%	?	·	355µM*[quencher]
COC(=O)c1ccc2c(c1)C(C)(C)C(/C=C/c1ccc(OC)c(OC)c1OC)=[N+]2C	-11.7%	?	?	9.8%	83.0%	?
COC(=O)C(=Cc1ccccc1[N+](=O)[O-])C(=O)OC	-26.9%	3.7%	25.1µM*	?	0.0%	-3.1%
Cc1cccc(N2C(=O)c3cccc4c(N(C)CCO)ccc(c34)C2=O)c1	-20.5%	-1.1%	?	-1.4%	25.1µM*	-6.0%
Cc1ccc(NC(=O)CN2C(=O)N/C(=C/c3cccn3-c3ccc(C(=O)O)cc3)C2=O)cc1	-5.1%	4.5%	-8.0%	4.2%	6.6%	-12.5%
O=c1cc(-c2ccc([N+](=O)[O-])cc2)nc2cc(-c3ccc(F)cc3)[nH]n12	?	3.6%	10µM*	13.2%	5.0%	-0.3%
Cc1cnc(CNc2ncnc3ccc(-c4ccoc4)cc23)cn1	·	·	·	·	2.3%	·
Cc1nn(-c2ccccc2)c(Cl)c1/C=N/Nc1ccc(S(=O)(=O)Nc2ccccc2C(=O)O)cc1[N+](=O)[O-]	?	10.4%	8.91µM*	12.7%	7.4%	?
COc1cccc(NC(=O)Cn2c(=O)n(Cc3ccccc3)c(=O)c3c4c(sc32)CN(C(C)=O)CC4)c1	?	-9.1%	7.0%	?	·	9.5%
CCOc1cccc(/C=C2\NC(=S)N(c3ccccc3)C2=O)c1O	?	0.7%	14.1µM*	5.5%	112.6%	-0.7%
CC(Sc1nc(-c2ccccc2)cs1)C(=O)Nc1ccc(Cl)cn1 (stereo not drawn)	-24.8%	10.8%	-5.7%	-14.6%	5.5%	-0.4%
CCN1C(c2ccccc2)=C(c2ccccc2)S/C1=C/C=C1\SC(=S)N(C)C1=O	3.16µM*[fluorescent]	?	?	-7.4%	10.6%	17.8µM*[fluorescent]
Cc1cc(=O)[nH]c(SCC(=O)/C=C2\N(C)c3ccccc3C2(C)C)n1	25.1µM*[fluorescent]	23.0%[53 µM]	?	?	124.9%	19.5%[53 µM]
SMILES	Tau fluor cs	TRb SRC2 PPI	Tau ThT inhib	Tau fibril FP	GoLoco inh red	TexasRed fluor
Cc1cc(O)c(C=O)c2c1C(=O)Oc1c(C)c(O)c3c(c1O2)C(O)OC3=O (stereo not drawn)	?	4.9%	7.94µM*	?	10.7%	-5.7%
CCC1CN(C(=O)N2CCC(C(=O)N3CCN(c4ccccc4F)CC3)CC2)c2ccccc2O1 (stereo not drawn)	14.1µM*[quencher]	-2.6%	?	10.5%	·	0.0141µM*[quencher]
CC(=O)Oc1cc(-c2coc3cc(OC(C)=O)c(OC(C)=O)c(OC(C)=O)c3c2=O)cc(OC(C)=O)c1OC(C)=O	?	-1.2%	3.55µM*	8.91µM*	-24.4%	-6.8%
CCOC(=O)c1ccc(NC(=O)CSc2nccn2-c2cc(C)cc(C)c2)cc1	-19.9%	-5.5%	-6.0%	-8.5%	·	-4.6%
CN=c1nc(-c2ccccc2)n(-c2ccccc2)s1	-16.2%	3.3%	22.4µM*	?	5.01µM*	2.2%
Cc1oc(-c2cccc(C(F)(F)F)c2)nc1CN1CCN(c2ccccn2)CC1	-18.9%	-3.8%	?	-8.0%	9.2%	-6.7%
Cc1[nH]c2ccccc2c1SCCNC(=O)c1ccccc1F	25.1µM*[quencher]	-7.3%	?	7.6%	·	-0.9%
CCc1cc(-c2[nH]ncc2-c2ccc3c(c2)OCO3)c(O)cc1O	14.1µM*[quencher]	3.3%	?	?	13.7%	-2.4%
CCOc1cc(/C=N/N=C(\N)c2nonc2N)cc(Br)c1OCc1cccc2ccccc12	-28.6%	-5.4%	-16.2%	?	6.8%	-2.8%
CCc1ccc(-n2nc(C)c3c(C(=O)Nc4cc(C)ccc4C)cc(C)nc32)cc1	1.9%	5.8%	-0.7%	-5.7%	·	0.9%
COC(=O)c1ccc(-c2ccco2)n1Cc1cccc(C)c1	-15.3%	0.5%	-17.5%	0.2%	3.4%	-1.3%
O=C1c2ccccc2-c2onc3ccc(N4CCCC4)c1c23	10µM*[quencher]	39.8µM*	8.91µM*	28.2µM*	-199.9%	44.7µM*[fluorescent]
CCN(CC)c1ccc(N=Cc2ccc([N+](=O)[O-])o2)cc1	?	?	10µM*	11.2µM*	15.1%	6.1%
Cc1cccc(Nc2nc(N)c([N+](=O)[O-])c(NCc3ccco3)n2)c1	?	-7.3%	?	?	-0.5%	-4.5%
CCC(C)n1c(=O)c2sccc2n2c(CCCC(=O)Nc3ccc(F)cc3)nnc12 (stereo not drawn)	-6.4%	-4.8%	3.1%	-7.2%	·	-1.1%
O=C1/C(=C/c2ccccc2O)SC(=S)N1Cc1cccnc1	-9.7%	6.3%	?	-14.8%	56.1%	-0.5%
Cc1nc(N)sc1-c1csc(Nc2ccc(Cl)cn2)n1	14.1µM*[quencher]	8.2%	7.94µM*	-4.9%	-4.3%	-8.5%
CC(C)CCOP(=O)(c1ccccc1)c1ccccc1	7.2%	1.0%	8.0%	2.7%	0.7%	-1.3%
